PubChem BioAssay (NCI)
This is part of a sample that, as a whole, favours compounds with a hit. Of some 83,000 tested, about 20% had one in any assay.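 48-hour exposure, single concentration, 96-well plates; percent growth endpoint where 0 means no net growth. Active: below 10.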 Activity calls are given as the source filed them.

System: UACC-62 melanoma
Assay: NCI-60 one-dose screen, 48 h (100 = growth as untreated, 0 = no growth, -100 = all killed)
Settings: 10 µM unless noted

Compound | growth
O=[As](O)(O)c1ccccc1[As](=O)(O)O | 98.5% (inactive)
COC(=O)[C@@H](C)C[C@H](Cc1ccccc1)NC(=O)c1csc([C@@H](C[C@H](C(C)C)N(C)C(=O)C2(NC(=O)[C@H]3CCCCN3C)CC2)OC(C)=O)n1 | 41.1% (inactive)
CN1C(=O)C23CC4(C56CC78SSC(CO)(C(=O)N7C5Nc5ccccc56)N(C)C8=O)c5ccccc5NC4N2C(=O)C1(CO)SS3 (stereo not given) | -95.6% (active)
CCNc1nc(Cl)nc(NCC)n1 | 102% (inactive)
COc1ccc(C2=CC(c3ccc(OC)c(OC)c3)c3c(c4ccccc4oc3=O)O2)cc1OC (stereo not given) | 36.8% (inactive)
COC(=O)[C@H](Cc1ccccc1)NNC(=O)c1csc([C@@H](C[C@H](C(C)C)N(C)C(=O)[C@@H](NC(=O)[C@H]2CCCCN2C)C2CC2)OC(C)=O)n1 | 33.7% (inactive)
Clc1ccc(CSC(Cn2ccnc2)c2ccc(Cl)cc2Cl)cc1 (stereo not given) | 29.5% (inactive)
C=CC1=C[C@@H]2[C@@H]3O[C@]4(CC[C@H](O4)[C@@H](C)C[C@@H](O)C3=O)C[C@H](O)C3=NCC[C@@]32CC1 | -68.3% (active)
COC1CC2c3ccccc3C1C(C)=[N+]2C (stereo not given) | 91.8% (inactive)
Cc1cc(N(CCCl)CCCl)ccc1C=Nc1ccc(-c2csc(Cc3ccccc3)n2)cc1 | 48.6% (inactive)
N/C(=N/N=C/c1ccncc1)N[N+](=O)[O-] | 97.3% (inactive)
CCN1C(=O)C(=C/C=C/c2ccccc2)C(=O)N(CC)C1=O | 79% (inactive)
CC(=O)O[C@H](C[C@H](C(C)C)N(C)C(=O)[C@@H](NC(=O)[C@H]1CCCCN1C)C(C)C)c1cccc(C(=O)N[C@@H](Cc2ccccc2)C[C@H](C)C(=O)O)n1 | 36.3% (inactive)

System: LOX IMVI melanoma
Assay: as above
Settings: 10 µM unless noted

Compound | growth
ClCCN(CCCl)Cc1ccc(Nc2ccnc3cc(Cl)ccc23)cc1 | 20.1% (inactive)
N#CCCNc1ccccc1 | 106% (inactive)
C[C@]12CCc3sc(NCCc4ccccc4)nc3C1=CC[C@@H]1[C@@H]2CC[C@]2(C)C(=O)CC[C@@H]12 | 70.2% (inactive)
Cc1cnc(/C=C/C(=O)O)cc1-c1cc2c(cc1C)C(C)(C)CCC2(C)C | 47.9% (inactive)
C[C@@H]1CCC2[C@@H](C)[C@H](OC(=O)CCC(=O)NCCNC(=O)Cc3cc(=O)oc4cc(N(C)C)ccc34)O[C@@H]3O[C@]4(C)CC[C@@H]1C23OO4 (stereo not given in full) | -7.91% (active)
CCN(CCO)C(Cc1ccccc1)c1ccccc1 (stereo not given) | 92.6% (inactive)
CC1=C2[C@@H](CC1)[C@]1(C)O[C@@](C(C)C)(C[C@H]1O)[C@H]2OC(=O)C1CC1c1ccccc1 (stereo not given in full) | 93.3% (inactive)
COC(=O)[C@@H](C)C[C@H](Cc1ccccc1)NC(=O)c1nc([C@@H](C[C@H](C(C)C)N(C)C(=O)[C@@H](NC(=O)[C@H]2C[C@H](O)CCN2C)C(C)C)OC(C)=O)sc1C(C)C | 8.19% (active)
COc1cc(C=Nc2cc(Cl)cc(Cl)c2)ccc1N(CCCl)CCCl | 78.7% (inactive)
COC(=O)[C@@H](C)C[C@H](Cc1ccccc1)NC(=O)c1csc([C@@H](C[C@H](C(C)C)N(C)C(=O)[C@@H](NC(=O)[C@H]2CCCN2C)C2CC2)OC(C)=O)n1 | 15% (inactive)
NC(=S)c1cn(C2OC(CO)C(O)C2O)c2ncnc(N)c12 (stereo not given) | -22.9% (active)
O=C(N/N=C/c1ccc(N(CCCl)CCCl)cc1)c1cccc2ccccc12 | 61.3% (inactive)
Oc1ccc2c3c1OC1[C@@H](O)CC[C@@]4(O)[C@@H](C2)N(CC2CCC2)CC[C@]314 (stereo not given in full) | 97.3% (inactive)
CCOC(=O)[C@@H](C)C[C@H](Cc1ccccc1)NC(=O)c1csc([C@@H](C[C@H](C(C)C)N(C)C(=O)[C@@H](NC(=O)[C@H]2C[C@H](O)CCN2C)C(C)C)OC(C)=O)n1 | 18.2% (inactive)
COC(=O)C12CC(NC(=O)c3csc([C@@H](C[C@H](C(C)C)N(C)C(=O)[C@@H](NC(=O)[C@H]4CCCCN4C)C(C)C)OC(C)=O)n3)(C1)C2 | 22.2% (inactive)
COC(=O)[C@@H](C)C[C@H](Cc1ccccc1)NC(=O)c1csc([C@@H](C[C@H](C(C)C)N(C)C(=O)[C@H](C)NC(=O)[C@H]2CCCCN2C)OC(C)=O)n1 | 39.8% (inactive)
O=C(CCCCCNC1=CC(=O)c2ccccc2C1=O)NCCC[Te]c1ccccc1 | -22.1% (active)
CC(=O)O[C@H](C[C@H](C(C)C)N(C)C(=O)[C@@H](NC(=O)[C@H]1CCCCN1C)C(C)(C)C)c1nc(C(=O)N[C@@H](Cc2ccccc2)C[C@H](C)C(=O)O)cs1 | 14.3% (inactive)
COc1ccc(/C=C\c2cc(OC)c(OC)c(OC)c2)cc1OCC(=O)Nc1nc2ccc(F)cc2s1 | 19.1% (inactive)

Compound | growth
COc1ccc(C(=O)c2cc(OC)c(OC)c(OC)c2)cc1OC(C)=O | 19.7% (inactive)
C[C@]12C[C@@H](CO)[C@H](O)C[C@@H]1CC[C@@H]1[C@@H]2CC[C@]2(C)[C@@H](O)CC[C@@H]12 | 93.8% (inactive)
N#CC1(C#N)C(c2ccc(N(CCCl)CCCl)cc2)OC23CCCCC2C1(C#N)C(=N)O3 (stereo not given) | 68.6% (inactive)
O=[N+]([O-])c1ccc([Se]C2CCCCC2Cl)c([N+](=O)[O-])c1 (stereo not given) | -55.2% (active)
COc1ccc(-n2c(C)nc3cc(OC)c(OC)cc3c2=O)cc1OC | 101% (inactive)
O=[As](O)(O)c1ccccc1[As](=O)(O)O | 87.6% (inactive)
COC(=O)[C@@H](C)C[C@H](Cc1ccccc1)NC(=O)c1csc([C@@H](C[C@H](C(C)C)N(C)C(=O)C2(NC(=O)[C@H]3CCCCN3C)CC2)OC(C)=O)n1 | 3.04% (active)
CN1C(=O)C23CC4(C56CC78SSC(CO)(C(=O)N7C5Nc5ccccc56)N(C)C8=O)c5ccccc5NC4N2C(=O)C1(CO)SS3 (stereo not given) | -93.6% (active)
CCNc1nc(Cl)nc(NCC)n1 | 97.9% (inactive)
COc1ccc(C2=CC(c3ccc(OC)c(OC)c3)c3c(c4ccccc4oc3=O)O2)cc1OC (stereo not given) | 36% (inactive)
COC(=O)[C@H](Cc1ccccc1)NNC(=O)c1csc([C@@H](C[C@H](C(C)C)N(C)C(=O)[C@@H](NC(=O)[C@H]2CCCCN2C)C2CC2)OC(C)=O)n1 | 13.6% (inactive)
Clc1ccc(CSC(Cn2ccnc2)c2ccc(Cl)cc2Cl)cc1 (stereo not given) | 18% (inactive)
C=CC1=C[C@@H]2[C@@H]3O[C@]4(CC[C@H](O4)[C@@H](C)C[C@@H](O)C3=O)C[C@H](O)C3=NCC[C@@]32CC1 | -59.9% (active)
COC1CC2c3ccccc3C1C(C)=[N+]2C (stereo not given) | 94.7% (inactive)
Cc1cc(N(CCCl)CCCl)ccc1C=Nc1ccc(-c2csc(Cc3ccccc3)n2)cc1 | 63.2% (inactive)
N/C(=N/N=C/c1ccncc1)N[N+](=O)[O-] | 95.5% (inactive)
CCN1C(=O)C(=C/C=C/c2ccccc2)C(=O)N(CC)C1=O | 17% (inactive)
CC(=O)O[C@H](C[C@H](C(C)C)N(C)C(=O)[C@@H](NC(=O)[C@H]1CCCCN1C)C(C)C)c1cccc(C(=O)N[C@@H](Cc2ccccc2)C[C@H](C)C(=O)O)n1 | 14.6% (inactive)
